Growth inhibition data for 40 compounds are collected here from PubChem BioAssay (NCI).

The panel holds about 79,000 compounds, 15% with a hit somewhere; the sample as a whole holds those more often. Activity calls are given as the source filed them. Rule as the data show it: active = growth inhibition above about 70%; inactive = the rest.

This assay in a line: NCI Yeast Anticancer Drug Screen. Data for the mlh1 rad18 strain (AID 175). The conditions noted are these: S. cerevisiae mlh1 rad18 strain growth inhibition; at 50.0 µM; active compounds read high. The method, then: Growth inhibition of yeast strains with defined genetic alterations is measured as a screen for potential anti-cancer activity. Selected strains with alterations in DNA damage repair or cell cycle control were exposed to compounds and growth inhibition was measured relative to vehicle treated controls. The strain used in this assay is mlh1 rad18
With `CC(=O)CC(=O)CCCCC(=O)O`, the growth inhibition was 4.8% (inactive). With `Cc1ccccc1NC(=O)CC(=O)NNC(Sc1ccccc1)c1cc(N=Nc2ccc(Br)cc2)ccc1O` (stereo not given), the growth inhibition was 18.9% (inactive). As for `c1ccc(CN2CCC3(N4CCOCC4)C(C2)N=NN3c2ccccc2)cc1` (stereo not given), the figure is -14.2% (inactive); as for `O=C(Cc1ccc(Cl)cc1)c1ccccc1Cl`, 4.4% (inactive); as for `O=C(N/N=C\c1ccccn1)Nc1ccc(N=Nc2ccccc2)cc1`, 4.9% (inactive). As for `Cc1nn(C(=O)Cc2ccccc2)c2c1C(c1ccc(O)cc1O)SC(N)=N2` (stereo not given), the figure is -36.5% (inactive); as for `NC(CO)CSCc1ccccc1` (stereo not given), -0.65% (inactive); as for `CCN(CCO)CC(O)Cn1cnc2c(N)ncnc21` (stereo not given) (tested in a mixture with another compound), 17.4% (inactive). Take `O=C1C=C(Nc2ccccc2C(=O)CC(=O)C(=O)Nc2ccc(Cl)c(Cl)c2)c2ccccc2C1=O`: the growth inhibition is -7.15% (inactive). The result for `CCOc1ccc(CO)cc1` reads -38.8% (inactive); that for `O=C(O)CCCc1ccc2c(c1)CC1(C2)Cc2cc3c(cc2C1)CCCC3`, 7.4% (inactive); that for `CC1OC(OCc2ccc(-c3ccccc3)cc2)CC(N)C1O` (stereo not given), 2.9% (inactive).

Turning to `CCCCCCC1(C)OCC(c2ccccc2)O1` (stereo not given), the growth inhibition is 9.65% (inactive). The result for `CC(C)OC(=O)NN(C)c1ccccc1` reads 13.8% (inactive); that for `Nc1cccnc1NCC(O)c1ccccc1` (stereo not given), 10.6% (inactive). As for `CCN(CC)CCSc1cc(C)c2ccc(N)nc2n1`, the figure is -1.1% (inactive); as for `ClCCCCOC1CCCCO1` (stereo not given), -29.8% (inactive); as for `NC1Nc2ccccc2NC1=O` (stereo not given), 0.05% (inactive). As for `NS(=O)(=O)c1cccc(C(F)(F)F)c1`, the figure is -7.2% (inactive); as for `Cc1ccc(SC(F)(F)C(F)C(F)(F)F)cc1` (stereo not given), -1.1% (inactive); as for `C=CCSC(=S)Nc1nc2ccc(C)cc2s1`, 2.1% (inactive). Turning to `O=C1NC(O)c2cccc(F)c2O1` (stereo not given), the growth inhibition is 58.9% (inactive). On to `COc1cc2ccnc(C#N)c2cc1OCc1ccccc1`, for which the growth inhibition is -31.3% (inactive). On to `CN(C)c1nc2oc(-c3ccccc3)c(-c3ccccc3)c2c2nncn12`, for which the growth inhibition is -22.5% (inactive).

On to `CCCCCC(=O)C(C)=O`, for which the growth inhibition was -12.2% (inactive). The result for `O=C(Cl)C1CC=C2c3ccccc3CCC2C1C(=O)Cl` (stereo not given) reads -5.5% (inactive); that for `COc1cc(C(=O)N2C[C@H](O)C[C@H]2C(=O)O)cc(OC)c1OC`, -9.85% (inactive); that for `CC1CN(C(=S)Nc2ccccc2)C(C)CN1CCO` (stereo not given), 16.6% (inactive).

Turning to `C[C@@H]1C(=O)CC2(O)[C@@]13C[C@@H](OC(=O)[C@@H]3O)[C@@H](C)[C@@]21COC1=O` (stereo not given in full), the growth inhibition was -47.1% (inactive). As to `COc1ccc(NC(=O)CC(=O)N2N=C(N(CCC#N)c3ccc(Cl)cc3)CC2c2ccccc2)cc1` (stereo not given), the growth inhibition was -6.05% (inactive). The result for `CC1CCOC(c2ccccc2Cl)O1` (stereo not given) reads 5% (inactive); that for `c1ccc(SSc2ccc3ccccc3c2)cc1`, 28.3% (inactive). As for `CC12CCC3c4ccc(OC(=O)c5ccccc5)cc4CCC3C1CC(O)C2` (stereo not given), the figure is 11.9% (inactive); as for `Cc1ccc(C(=O)c2c[nH]c(=O)[nH]c2=O)cc1`, -21.9% (inactive); as for `c1ccc(-c2coc(-c3ccccc3)n2)cc1`, -10.2% (inactive). The result for `O=c1[nH]c(-c2cccnc2)nnc1-c1ccc(Cl)cc1` reads 4.2% (inactive); that for `CCCCCCCCCCCCN1CCCN(CCCCCCCCCCCC)CC1`, 99.2% (active); that for `CCN(CC)CCNc1cccc(Cl)c1`, 47.5% (inactive). Regarding `C/C(=N/Nc1ccc([N+](=O)[O-])cc1[N+](=O)[O-])C(C)(C)C`, the growth inhibition is -13.2% (inactive).

Turning to `C/C(=N\NC(=S)N1CCCC1)c1ccc[nH]1`, the growth inhibition is -2.3% (inactive).
